We go through 40 compounds from PubChem BioAssay (NCATS).

Each structure is given as a SMILES string. Inconclusive results are not listed. The source made the active and inactive calls. The call rests on the fitted dose curve; in most records, active means well fitted curve in the direction sought with a large enough effect; inconclusive means small, poorly fitted or top-dose-only effect, or another doubt; inactive means no such curve, though single readings can be large; an effect the other way counts as inactive or inconclusive. Numbered stars: 1 amine (or outer) side, 2 acyl side, 3 side chain; on linkers, the order of the positions; unused ones are H or OH. Bridge positions count the residues as written; N and C are the ends. Square brackets hold non-standard residues; d marks the D form. Peptide text beside a SMILES is read from it. * marks the point of attachment. ξ: configuration not given here. ξhTyr(3S-OH,4S-OH,3'-OSO3H) = NC(C(=O)O)[C@H](O)[C@@H](O)c1ccc(O)c(OS(=O)(=O)O)c1; Orn(4R-OH,5R-OH) = O=C([C@H](C[C@@H](O)[C@@H](O)N[*:3])N[*:1])[*:2]; X6 = CCCCCOc1ccc(-c2cc(-c3ccc(C(=O)*)cc3)no2)cc1; X7 = C[C@H]1CN([*:1])C(C(=O)[*:2])[C@H]1O; ξGln(3R-OH) = NC(=O)C[C@@H](O)C(N)C(=O)O; ξPro(4R-OH) = O=C(O)C1C[C@@H](O)CN1; ξThr(3R) = C[C@@H](O)C(N)C(=O)O

The first assay concerns the target Aldehyde dehydrogenase, mitochondrial (Homo sapiens) (UniProt P05091). Put plainly: qHTS for Inhibitors of the Aldehyde Dehydrogenase Family (ALDH2) Primary screen (AID 2061308).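 Further: plate controls were vehicle for no effect and reference inhibitor for full effect; nearly all actives have a fitted effect of over 55% in size.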 The conditions noted are these: ALDH2 enzyme inhibition qHTS, 1536-well; series mostly up to 56 µM; activity change, negative = inhibition: at the top concentration. In general terms: In qHTS, concentration-response curves come from the screen itself.
In the case of `CC(C)(C)c1ccc(CNC(=S)NCc2ccc(NS(C)(=O)=O)c(F)c2)cc1`, the “activity change, negative = inhibition” value was -16.9% (inactive).

For the compound `O=C(N[C@@H]1CC[C@@H](c2cccc(F)c2F)CN(CC(F)(F)F)C1=O)N1CCC(n2c(=O)[nH]c3ncccc32)CC1`, the “activity change, negative = inhibition” value is 6.68% (inactive).

In the case of `CCCCc1nc(Cl)c(CO)n1Cc1ccc(-c2ccccc2-c2nnn[nH]2)cc1`, the “activity change, negative = inhibition” value was -4.37% (inactive).

With `Oc1ccccc1-c1cc(-c2ccccc2F)[nH]n1`, the “activity change, negative = inhibition” value is 6.98% (inactive).

As to `O=C(NCCN1CCC(n2c(=O)[nH]c3ccccc32)CC1)c1ccc2ccccc2c1`, the “activity change, negative = inhibition” value is 2.39% (inactive).

For `O=C(NCCCc1ccccc1)C1CCC(CNS(=O)(=O)c2cccc3nsnc23)CC1` (configuration not stated), the “activity change, negative = inhibition” value is 12.6% (inactive).

As to `Cc1c(C(=O)Nc2ccc(N3CCC(N4CCOCC4)CC3)c(C#N)c2)cnn1-c1ccc(Cl)cc1`, the “activity change, negative = inhibition” value is 2.86% (inactive).

`CSc1ccc(C(=O)N[C@@H]2CCCC[C@@H]2NC(=O)CNC(=O)c2cc(C(F)(F)F)ccc2NC(=O)NC(C)C)cc1`: the “activity change, negative = inhibition” value is 8.45% (inactive).

`Cc1cc(C)nc(SCC(=O)Nc2ncc(Cc3cccc4ccccc34)s2)n1`: the “activity change, negative = inhibition” value is -2.43% (inactive).

For `CC1(C)C(=O)C(C)(C)c2cc(C(=O)Nc3ccc(C(=O)O)cc3)ccc21`, the “activity change, negative = inhibition” value was 2.85% (inactive).

`O=C1COc2nccc(-c3ccccc3F)c2CN1Cc1cc(C(F)(F)F)cc(C(F)(F)F)c1`: the “activity change, negative = inhibition” value was 3.89% (inactive).

For the compound `CC(c1ncncc1F)C(O)(Cn1cncn1)c1ccc(F)cc1F` (configuration not stated), the “activity change, negative = inhibition” value is -2.19% (inactive).

Turning to `OC(CC1c2ccccc2-c2cncn21)C1CCCCC1` (configuration not stated), the “activity change, negative = inhibition” value is 6.09% (inactive).

On to `Cc1ccc(-c2c(-c3nn(C)c4ncnc(N5CC[C@H](N6CCCCC6)C5)c34)cnn2C)cc1`, for which the “activity change, negative = inhibition” value was 5.87% (inactive).

In the case of `COc1cc(CCc2cc(NC(=O)c3ccc(N4CC(C)NC(C)C4)cc3)n[nH]2)cc(OC)c1` (configuration not stated), the “activity change, negative = inhibition” value was 7.61% (inactive).

With `O=C(c1cn(Cc2cncn2Cc2ccc(Br)cc2)cc1-c1cccc2ccccc12)N1CCOCC1`, the “activity change, negative = inhibition” value is 4.31% (inactive).

Consider `CC(=O)NCC(=O)N1C2CCC1c1cc(Nc3ncc(C(F)(F)F)c(NC4CCC4)n3)ccc12` (configuration not stated), for which the “activity change, negative = inhibition” value is 16.4% (inactive).

In the next assay the target is Retinaldehyde dehydrogenase 3 (Homo sapiens) (UniProt P47895). The assay is described as follows: qHTS for Inhibitors of the Aldehyde Dehydrogenase Family (ALDH1A3) Validation screen (AID 2061312). Further: on the % scale 0 is the no-effect control and ±100 the full control effect; nearly all actives have a fitted effect of over 45% in size. The conditions noted are these: ALDH1A3 enzyme inhibition qHTS validation, fluorescence; series mostly up to 84.7 µM; activity change, negative = inhibition: at the top concentration.
With `NC(=O)CCCSc1nc(N)nc(-c2c(Cl)cc3c4c(cccc24)COC3)n1`, the “activity change, negative = inhibition” value is -15.6% (inactive).

Consider `CCCCOC(=O)NC(=O)C1c2ccccc2Oc2ccccc21`, for which the “activity change, negative = inhibition” value was 30.7% (inactive).

Take `CNC(=O)c1ccc2c(c1)CCO[C@H]2CCN1CCN(c2ccc(OC)cc2)CC1`: the “activity change, negative = inhibition” value was 172% (inactive).

Consider `Cc1onc(-c2c(Cl)cccc2Cl)c1CC(=O)NCc1ccc(OCC(F)(F)F)nc1`, for which the “activity change, negative = inhibition” value is -26.6% (inactive).

On to `O=C(OC(C(F)(F)F)C(F)(F)F)N1CCN(Cc2cccc(Oc3ccccc3)c2)CC1`, for which the “activity change, negative = inhibition” value is -3.43% (inactive).

Take `Cc1ccc(-c2c(-c3nn(C)c4ncnc(N5CCC(N6CCCCC6)C5)c34)cnn2C)cc1` (configuration not stated): the “activity change, negative = inhibition” value is 94.6% (inactive).

Consider `C=C[C@]1(C)C[C@@H](OC(=O)CSC2C[C@H]3CC[C@@H](C2)N3C)[C@]2(C)[C@H](C)CC[C@]3(CCC(=O)[C@H]32)[C@@H](C)[C@@H]1O` (some centres not stated), for which the “activity change, negative = inhibition” value was 38.9% (inactive).

Turning to `Cn1c(=O)cc(N2CCCC(N)C2)n(Cc2cc(F)ccc2C#N)c1=O` (configuration not stated), the “activity change, negative = inhibition” value was 21.4% (inactive).

Regarding `Cc1ccc(C)c(OCCn2cc(C(=O)O)c3ccccc32)c1`, the “activity change, negative = inhibition” value was -3.16% (inactive).

Consider `Nc1nc(COC(=O)c2ccc([N+](=O)[O-])cc2)nc(Nc2ccccc2)n1`, for which the “activity change, negative = inhibition” value was 51.8% (inactive).

As to `Cc1cc(C(=O)Nc2cccc(C(=O)Nc3cccc(C(F)(F)F)c3)c2)on1`, the “activity change, negative = inhibition” value is 22.9% (inactive).

Consider `CCOC(=O)c1ccc(N(C)c2csc(-c3ccccc3)n2)cc1`, for which the “activity change, negative = inhibition” value is 16.9% (inactive).

Regarding `Cn1c2ccc(NC(=O)c3ccccc3)cc2c(=O)n2nc(C(=O)O)cc12`, the “activity change, negative = inhibition” value is -6.02% [at 42.4 µM] (inactive).

`CC(C)C(=O)Oc1ccc(CO)cc1[C@H](CCN(C(C)C)C(C)C)c1ccccc1`: the “activity change, negative = inhibition” value was -2.81% (inactive).

`Cc1nc2n(c(=O)c1CCN1CCC(c3noc4cc(F)ccc34)CC1)CCC[C@H]2O`: the “activity change, negative = inhibition” value is 92% (inactive).

With `COc1ccc(N2CCN(CCCNC(=O)Cn3c(=O)c4cccn4c4c(C)ccnc43)CC2)cc1`, the “activity change, negative = inhibition” value was -36.2% (inactive).

Take `Cc1ccccc1CN1CCn2c1nc1c(c2=O)CN(Cc2ccccc2)CC1`: the “activity change, negative = inhibition” value is 42.2% (inactive).

Turning to `O=S(=O)(Nc1cc(Cl)c(Oc2cnc3ccccc3c2)c(Cl)c1)c1ccc(Cl)cc1Cl`, the “activity change, negative = inhibition” value is -2.79% (inactive).

With `CCCCCCOc1cc2c(cc1N(C)c1ncc(C(=O)O)cn1)C(C)(C)CCC2(C)C`, the “activity change, negative = inhibition” value is 0.562% (inactive).

Regarding `COc1ccc(-c2nc(-c3cc(C(F)(F)F)cc(C(F)(F)F)c3)n(Cc3ccc(C(N)=O)cc3)c2-c2ccc(OC)cc2)cc1`, the “activity change, negative = inhibition” value was 28% (inactive).

As to `CCCCCOc1ccc(-c2cc(-c3ccc(C(=O)N[C@H]4C[C@@H](O)[C@@H](O)NC(=O)C5[C@@H](O)[C@@H](C)CN5C(=O)C([C@H](O)CC(N)=O)NC(=O)C([C@H](O)[C@@H](O)c5ccc(O)c(OS(=O)(=O)O)c5)NC(=O)C5C[C@@H](O)CN5C(=O)C([C@@H](C)O)NC4=O)cc3)no2)cc1` (stereo partly drawn) (X6-[Orn(4R-OH,5R-OH)][ξThr(3R)][ξPro(4R-OH)][ξhTyr(3S-OH,4S-OH,3'-OSO3H)][ξGln(3R-OH)][X7]; lactam 1-C), the “activity change, negative = inhibition” value was 2.27% [at 42.4 µM] (inactive).

`CC(C)c1c(NC(=O)Nc2ccc(Cl)cc2)c(=O)n(-c2ccccc2)n1C`: the “activity change, negative = inhibition” value is 13.5% (inactive).

Consider `CC[C@H]1OC(=O)[C@H](C)[C@@H](O[C@H]2C[C@@](C)(OC)[C@@H](O)[C@H](C)O2)C(C)[C@@H](O[C@@H]2O[C@H](C)C[C@H](N(C)C)[C@H]2O)[C@](C)(O)C[C@@H](C)CN(C)[C@H](C)[C@@H](O)[C@]1(C)O` (some centres not stated), for which the “activity change, negative = inhibition” value was 93.6% (inactive).

On to `CC(C)(C)c1ccc(CNC(=S)NCc2ccc(NS(C)(=O)=O)c(F)c2)cc1`, for which the “activity change, negative = inhibition” value is 121% (inactive).

As to `O=C(N[C@@H]1CC[C@@H](c2cccc(F)c2F)CN(CC(F)(F)F)C1=O)N1CCC(n2c(=O)[nH]c3ncccc32)CC1`, the “activity change, negative = inhibition” value was -47% (inactive).

With `CCCCc1nc(Cl)c(CO)n1Cc1ccc(-c2ccccc2-c2nnn[nH]2)cc1`, the “activity change, negative = inhibition” value is 14.5% (inactive).

As to `Oc1ccccc1-c1cc(-c2ccccc2F)[nH]n1`, the “activity change, negative = inhibition” value was -20.6% (inactive).

Regarding `O=C(NCCN1CCC(n2c(=O)[nH]c3ccccc32)CC1)c1ccc2ccccc2c1`, the “activity change, negative = inhibition” value was 23.8% (inactive).

Consider `O=C(NCCCc1ccccc1)C1CCC(CNS(=O)(=O)c2cccc3nsnc23)CC1` (configuration not stated), for which the “activity change, negative = inhibition” value was 0.945% (inactive).

Turning to `Cc1c(C(=O)Nc2ccc(N3CCC(N4CCOCC4)CC3)c(C#N)c2)cnn1-c1ccc(Cl)cc1`, the “activity change, negative = inhibition” value is 12.6% (inactive).

On to `CSc1ccc(C(=O)N[C@@H]2CCCC[C@@H]2NC(=O)CNC(=O)c2cc(C(F)(F)F)ccc2NC(=O)NC(C)C)cc1`, for which the “activity change, negative = inhibition” value was 11.5% (inactive).

For `Cc1cc(C)nc(SCC(=O)Nc2ncc(Cc3cccc4ccccc34)s2)n1`, the “activity change, negative = inhibition” value was -20.9% (inactive).

In the case of `CC1(C)C(=O)C(C)(C)c2cc(C(=O)Nc3ccc(C(=O)O)cc3)ccc21`, the “activity change, negative = inhibition” value was -6.39% (inactive).

Turning to `O=C1COc2nccc(-c3ccccc3F)c2CN1Cc1cc(C(F)(F)F)cc(C(F)(F)F)c1`, the “activity change, negative = inhibition” value was 1.73% (inactive).

On to `CC(c1ncncc1F)C(O)(Cn1cncn1)c1ccc(F)cc1F` (configuration not stated), for which the “activity change, negative = inhibition” value is 8.1% (inactive).

Turning to `OC(CC1c2ccccc2-c2cncn21)C1CCCCC1` (configuration not stated), the “activity change, negative = inhibition” value is 105% (inactive).

As to `Cc1ccc(-c2c(-c3nn(C)c4ncnc(N5CC[C@H](N6CCCCC6)C5)c34)cnn2C)cc1`, the “activity change, negative = inhibition” value was 18.1% (inactive).

For `COc1cc(CCc2cc(NC(=O)c3ccc(N4CC(C)NC(C)C4)cc3)n[nH]2)cc(OC)c1` (configuration not stated), the “activity change, negative = inhibition” value is 151% (inactive).

For the compound `O=C(c1cn(Cc2cncn2Cc2ccc(Br)cc2)cc1-c1cccc2ccccc12)N1CCOCC1`, the “activity change, negative = inhibition” value is 62.5% (inactive).

With `CC(=O)NCC(=O)N1C2CCC1c1cc(Nc3ncc(C(F)(F)F)c(NC4CCC4)n3)ccc12` (configuration not stated), the “activity change, negative = inhibition” value is 4.37% (inactive).
